Assay outcomes from PubChem BioAssay.
Compounds with a hit are over-represented: about 3.9% of the library has one in this group of screens.
BoNT-A LC inh2 = BoNT A light chain protease inhibition; multiplex microsphere protease substrate cleavage, flow cytometry; inhibition, % at 10 µM; actives 0.17% (n = 360,000); AID 588499
Bead autofluor = flagged as autofluorescent in microsphere protease counterscreen. fluorescence intensity (test concentration not listed). actives 3.1% (n = 360,000). compound autofluorescence counterscreen, microsphere flow cytometry; hits give high values; in the data active = fluorescence intensity above about 16000; inconclusive = no clear call, values can overlap the other calls
BoNT-F LC inh = BoNT F light chain protease inhibition; Multiplex microsphere protease cleavage assay, flow cytometry; AID 588497; actives 0.22% (n = 360,000); inhibition, % at 10 µM; in the data active = inhibition above about 35%, passing the limit was not always enough; inconclusive = no clear call, values can overlap the other calls
CCHFV vOTU inh = blocks the CCHF virus ovarian tumor domain protease | AID 651958 | actives 0.55% (n = 370,000) | CCHFV vOTU protease, Pep-AMC fluorescence | inhibition, % at 11.5 µM; in the data active = inhibition above about 30%
SARS 3CLpro inh = SARS-CoV 3CLpro protease inhibition; actives 0.14% (n = 290,000); AID 1706; recombinant SARS-CoV 3CLpro, quenched FRET peptide cleavage; inhibition, % at 6 µM; in the data active = inhibition above about 12%
Anthrax LF prot = blocks Bacillus anthracis lethal factor protease. P15917. multiplex microsphere protease cleavage assay, LF. inhibition, % at 10 µM. actives 0.12% (n = 360,000). AID 588501
Target sequence (P15917 whole entry, looked up): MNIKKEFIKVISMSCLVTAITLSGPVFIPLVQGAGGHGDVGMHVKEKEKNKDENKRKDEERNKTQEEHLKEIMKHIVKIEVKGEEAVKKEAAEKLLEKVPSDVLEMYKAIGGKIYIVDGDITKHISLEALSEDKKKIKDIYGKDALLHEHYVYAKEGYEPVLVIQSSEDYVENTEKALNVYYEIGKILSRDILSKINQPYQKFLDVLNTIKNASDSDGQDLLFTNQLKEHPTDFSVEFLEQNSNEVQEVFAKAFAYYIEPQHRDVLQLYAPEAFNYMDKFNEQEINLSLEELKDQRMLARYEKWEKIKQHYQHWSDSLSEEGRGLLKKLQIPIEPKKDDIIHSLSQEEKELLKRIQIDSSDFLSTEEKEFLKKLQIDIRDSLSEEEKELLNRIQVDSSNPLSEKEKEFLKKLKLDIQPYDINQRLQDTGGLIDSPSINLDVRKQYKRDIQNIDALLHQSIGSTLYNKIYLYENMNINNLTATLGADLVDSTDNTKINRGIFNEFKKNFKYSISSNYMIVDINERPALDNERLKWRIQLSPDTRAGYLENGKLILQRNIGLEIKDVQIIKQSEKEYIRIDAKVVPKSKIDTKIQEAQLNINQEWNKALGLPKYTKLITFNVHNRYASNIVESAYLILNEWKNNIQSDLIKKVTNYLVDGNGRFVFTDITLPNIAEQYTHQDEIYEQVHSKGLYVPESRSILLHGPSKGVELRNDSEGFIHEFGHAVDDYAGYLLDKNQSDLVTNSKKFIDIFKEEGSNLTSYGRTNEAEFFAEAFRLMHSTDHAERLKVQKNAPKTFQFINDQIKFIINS
A number is an active result. Cut-off read from the data, not from the text of the source, unless noted: active = inhibition above about 30%; inconclusive = no clear call, values can overlap the other calls; inactive = below that.

COC(=O)c1sc(=S)n(-c2cc(F)ccc2F)c1N was read as BoNT-A LC inh2 inactive, Bead autofluor 19767, BoNT-F LC inh inactive, CCHFV vOTU inh inactive, SARS 3CLpro inh inactive and Anthrax LF prot inactive.
Screening CCN(c1ccccc1)S(=O)(=O)c1ccc(OC)c(OC)c1 returned BoNT-A LC inh2 inactive, Bead autofluor inactive, BoNT-F LC inh inactive, SARS 3CLpro inh inactive and Anthrax LF prot inactive.
`Clc1ccc(Nc2cc(-c3ccccc3)nc3ncnn23)cc1` gave BoNT-A LC inh2 inactive, Bead autofluor inactive, BoNT-F LC inh inactive, CCHFV vOTU inh inactive, SARS 3CLpro inh inactive and Anthrax LF prot inconclusive.
`CCOC(=O)Nc1cc(C(=O)OC)ccc1C` gave BoNT-A LC inh2 inactive, Bead autofluor inconclusive, BoNT-F LC inh inactive, CCHFV vOTU inh inactive, SARS 3CLpro inh inactive and Anthrax LF prot inconclusive.
COc1ccc(S[C@]2(C(=O)N3CCCC3)CC(=O)N(c3ccccc3OC)[C@@H]2c2ccc(OC)cc2)cc1 was read as CCHFV vOTU inh inactive.
For COc1ccc(C(=O)ON=C2CCN(c3ccc([N+](=O)[O-])cc3)CC2)cc1 the results were BoNT-A LC inh2 inactive, Bead autofluor inactive, BoNT-F LC inh inactive, CCHFV vOTU inh inactive, SARS 3CLpro inh inactive and Anthrax LF prot inactive.
Screening COc1ccccc1-c1ccc(Nc2cccc(C(F)(F)F)c2)nn1 returned BoNT-A LC inh2 inactive, Bead autofluor inactive, BoNT-F LC inh inactive, CCHFV vOTU inh inactive, SARS 3CLpro inh inactive and Anthrax LF prot inactive.
For C=CCN1C(=O)/C(=C/c2ccc(-c3ccc(F)cc3)o2)SC1=S the results were BoNT-A LC inh2 79, Bead autofluor inactive, BoNT-F LC inh inactive, CCHFV vOTU inh inactive, SARS 3CLpro inh inactive and Anthrax LF prot 64.
For COC(=O)C1=C(C)N(Cc2ccccc2C(F)(F)F)C(=NCc2ccc(OC)cc2)NC1CCc1ccccc1 (stereo unspecified) the results were CCHFV vOTU inh inactive.
`O=C(CSc1nnc(-c2ccccn2)n1-c1ccc(Cl)cc1)Nc1ccc2c(c1)OCO2` gave BoNT-A LC inh2 inactive, Bead autofluor 22588, BoNT-F LC inh inactive, CCHFV vOTU inh inactive, SARS 3CLpro inh inactive and Anthrax LF prot inactive.
Screening O=c1nccc(N/N=C/c2ccccc2O)[nH]1 returned BoNT-A LC inh2 inactive, Bead autofluor inactive, BoNT-F LC inh inactive, CCHFV vOTU inh inactive, SARS 3CLpro inh inactive and Anthrax LF prot inactive.
Screening CC(C)(C)OC(=O)NCCCCCc1nnc(SCC(=O)Nc2cccc(Cl)c2)o1 returned BoNT-A LC inh2 inactive, Bead autofluor 16480, BoNT-F LC inh inactive, CCHFV vOTU inh inactive, SARS 3CLpro inh inactive and Anthrax LF prot inactive.
For Cc1ccc(N2CC(C(=O)Nc3cccnc3)CC2=O)cc1 (stereo unspecified) the results were BoNT-A LC inh2 inactive, Bead autofluor 23113, BoNT-F LC inh inactive, CCHFV vOTU inh inactive, SARS 3CLpro inh inactive and Anthrax LF prot inactive.
Cc1ccccc1-c1nc2sc(-c3ccccc3)cc2c(=O)o1 was read as BoNT-A LC inh2 inconclusive, Bead autofluor 17440, BoNT-F LC inh inactive, CCHFV vOTU inh inactive, SARS 3CLpro inh inactive and Anthrax LF prot inactive.
CCN(CC)C(=O)CSc1nc2ccccc2c(=O)n1CC was read as BoNT-A LC inh2 inactive, Bead autofluor inactive, BoNT-F LC inh inactive, CCHFV vOTU inh inactive, SARS 3CLpro inh inactive and Anthrax LF prot inactive.
O=C(NC1CCCCC1)c1ccc(NS(=O)(=O)c2cccc3cccnc23)cc1 was read as BoNT-A LC inh2 inactive, Bead autofluor inactive, BoNT-F LC inh inactive, CCHFV vOTU inh inactive, SARS 3CLpro inh inactive and Anthrax LF prot inactive.
Screening O=C(Nc1ccc(Br)cc1Cl)c1cnccn1 returned BoNT-A LC inh2 inconclusive, Bead autofluor 17512, BoNT-F LC inh inactive, CCHFV vOTU inh inactive, SARS 3CLpro inh inactive and Anthrax LF prot inactive.
Screening CCOC(=O)c1c(N)nn(C(=O)c2ccccc2F)c1-c1ccc(OC)cc1 returned BoNT-A LC inh2 inactive, Bead autofluor inactive, BoNT-F LC inh inactive, CCHFV vOTU inh inactive, SARS 3CLpro inh inactive and Anthrax LF prot inactive.
For CCN=C1SC(CC(=O)NC2CCCCC2)C(=O)N1CC (stereo unspecified) the results were BoNT-A LC inh2 inconclusive, Bead autofluor 20571, BoNT-F LC inh inactive, CCHFV vOTU inh inactive, SARS 3CLpro inh inactive and Anthrax LF prot inactive.
For Cn1c(CN2CCOCC2)c(C#N)c2ccccc21 the results were BoNT-A LC inh2 inactive, Bead autofluor 17523, BoNT-F LC inh inactive, CCHFV vOTU inh inactive, SARS 3CLpro inh inactive and Anthrax LF prot inactive.
`CCOC(=O)c1sc(NS(=O)(=O)c2ccccc2)nc1C` gave BoNT-A LC inh2 inactive, Bead autofluor inactive, BoNT-F LC inh inactive, CCHFV vOTU inh inactive, SARS 3CLpro inh inactive and Anthrax LF prot inactive.
Screening CCn1c(COc2ccc(C)cc2)nnc1SCC(=O)Nc1cc(OC)ccc1OC returned BoNT-A LC inh2 inactive, Bead autofluor 22615, BoNT-F LC inh inactive, CCHFV vOTU inh inactive, SARS 3CLpro inh inactive and Anthrax LF prot inactive.
For O=C(CCSCCc1ccccn1)Nc1ccccn1 the results were BoNT-A LC inh2 inactive, Bead autofluor inactive, BoNT-F LC inh inactive, CCHFV vOTU inh inactive, SARS 3CLpro inh inactive and Anthrax LF prot inactive.
COCCN1C(=O)C2=C(C1=O)C1N(C)c3ccccc3[C@@]13C[C@@H](CO)N(C(=O)CCC(=O)OC)C3=N2 (stereo partly specified) was read as CCHFV vOTU inh inactive.
`CC(C)OC(=O)CSc1nnc(-c2ccccn2)n1C` gave BoNT-A LC inh2 inactive, Bead autofluor 17273, BoNT-F LC inh inactive, CCHFV vOTU inh inactive, SARS 3CLpro inh inactive and Anthrax LF prot inactive.
`O=C(c1cc2ccccc2cc1O)N1CCN(c2cccc(Cl)c2)CC1` gave BoNT-A LC inh2 inactive, Bead autofluor inactive, BoNT-F LC inh inactive, CCHFV vOTU inh inactive and Anthrax LF prot inactive.
CCc1nnc(NC(=O)CSc2nnc(-c3ccco3)n2C)s1 was read as BoNT-A LC inh2 inactive, Bead autofluor 21882, BoNT-F LC inh inactive, CCHFV vOTU inh inactive, SARS 3CLpro inh inactive and Anthrax LF prot inactive.
For COc1ccc(/C=C(/C(=O)Nc2ccccc2C(=O)N2CCCC2)c2ccccc2)cc1 the results were BoNT-A LC inh2 inactive, Bead autofluor 22608, BoNT-F LC inh inactive, CCHFV vOTU inh inactive, SARS 3CLpro inh inactive and Anthrax LF prot inactive.
For COC(=O)/C(=C\c1ccc2c(c1)c1ccccc1n2C)NC(=O)c1ccccc1 the results were BoNT-A LC inh2 inactive, Bead autofluor inactive, BoNT-F LC inh inactive, CCHFV vOTU inh inactive, SARS 3CLpro inh inactive and Anthrax LF prot inactive.
`CCc1c(C)c2ccc(OCC(=O)N(C)C)c(C)c2oc1=O` gave BoNT-A LC inh2 inactive, Bead autofluor 21643, BoNT-F LC inh inactive, CCHFV vOTU inh inactive, SARS 3CLpro inh inactive and Anthrax LF prot inactive.
Screening C/C(=N\NC(=O)c1ccccc1)c1ccc2c(c1)OCO2 returned BoNT-A LC inh2 inactive, Bead autofluor 22585, BoNT-F LC inh inactive, CCHFV vOTU inh inactive, SARS 3CLpro inh inactive and Anthrax LF prot inactive.
`CC(C)N1CCCCC(NC(=O)c2ccc(F)c(F)c2)C1=O` (stereo unspecified) gave CCHFV vOTU inh inactive.
CCc1sc(C(=O)Nc2ccsc2C(=O)OC)cc1Br was read as BoNT-A LC inh2 inactive, Bead autofluor 16369, BoNT-F LC inh inactive, CCHFV vOTU inh inactive and Anthrax LF prot inactive.
